From PubChem BioAssay AID602449 (Sanford-Burnham Center for Chemical Genomics, 2012)
Out of some 360,000 compounds screened, about 5,000 (1.4%) were called active. The entries come from a sample that favours actives as a whole. A number with no mark means an inactive call.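 Rule for the calls: active = inhibition of 50% or more, scaled per plate between neutral and stimulator controls; inactive = the rest.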

Test: mitochondrial permeability transition pore inhibitors, primary screen, biochemical, isolated mouse mitochondria, absorbance (AID 602449);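 note: 0% = DMSO wells given calcium and 100% = 1 mM EGTA wells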
Conditions: Ca2+ swelling absorbance, 30 min, at 10 µM, hits give high values

Compound	inhibition
Cc1ccccc1C(=O)NC(=S)NC1CC1	1.7%
S=C(Nc1ccc(Br)cc1)NC1CCN(Cc2ccccc2)CC1	3.1%
CCN(CC)c1ccc(NC(=O)c2ccc(=O)[nH]c2)cc1S(=O)(=O)Nc1ccc(OC)cc1	-0.4%
CCc1ccc(NC(=O)Nc2ccncc2)cc1	63.6% (active)
O=C(/C=C(O)/C=C/c1ccc(O)cc1)/C=C/c1ccc(O)cc1	75.2% (active)
O=C(Cc1ccc(Cl)c(Cl)c1)Nc1ccc(SC(F)F)cc1	82% (active)
CC(C)CCOc1ccc(C(=O)C[N+]2(C)CCOCC2)cc1	-1.9%
CCCc1nc2scc(-c3ccc(C)cc3)c2c(=O)n1N	89.9% (active)
CC(=O)C1C(c2ccc(Cl)cc2)c2c(n[nH]c2C)CC1(C)O (stereo not given)	1.5%
CCOC(=O)c1ccccc1NC(=O)CSc1nc2c(sc(=S)n2CC)c(=O)[nH]1	5.4%
Cc1nn(-c2ccccc2)c2sc(C(=O)N(Cc3ccco3)C(C)C(=O)NC(C)(C)C)cc12 (stereo not given)	-3.6%
C/C(=N\NC(=O)c1ccc(C)cc1)C1C(=O)c2ccccc2C1=O	57.8% (active)
c1ccc2cc3c(NCCN4CCOCC4)ccnc3cc2c1	1.4%
CCOC(=O)C1C(=O)OC2(CCCC2)C1C(=O)OCC (stereo not given)	-1.2%
CCCN=C1NC(=O)C(CC(=O)NCCc2ccc(OC)c(OC)c2)S1 (stereo not given)	-0.3%
Cc1ccc(-c2csc(NC(=O)C3=COCCO3)n2)cc1C	4.6%
CC1(C(=O)NS(=O)(=O)c2cccs2)CCN1C(=O)Cc1ccc(-c2ccccc2)cc1 (stereo not given)	1.6%
Nc1ncc(CN2CCCC(C(=O)Nc3ccc(-c4ccco4)cc3)C2)cn1 (stereo not given)	-0.6%
CSc1nccc(NC(=O)c2ccc(C(C)(C)C)cc2)n1	95.6% (active)
C=CCSc1nsc(NC(=O)Nc2cccc(C(C)=O)c2)n1	97.4% (active)

Compound	inhibition
O=C(COC(=O)CNC(=O)c1ccco1)Nc1ccc(F)cc1	-1.2%
COc1ccc(C(=O)C2CCCN(C(=O)c3cc(C)on3)C2)cc1F (stereo not given)	-1.4%
COc1ccccc1NC(=O)C1=C(C)Nc2nc3ccccc3n2C1c1cccs1 (stereo not given)	0.9%
COc1cc(CC(=O)Nc2nc(-c3ccc(F)c(F)c3)cs2)cc(OC)c1OC	105% (active)
Cc1ccc(C)c(S(=O)(=O)N2CCN(c3ncnc4sccc34)CC2)c1	86.5% (active)
Cc1cc(C)cc(OCC(=O)Nc2ccc(S(=O)(=O)Nc3ccccn3)cc2)c1	3.7%
Cc1ccc(S(=O)(=O)CCC(=O)Nc2nnc(CC(C)C)s2)cc1	0.4%
O=C(/C=C/c1ccc(F)cc1)Nc1cccc(S(=O)(=O)Nc2cccc(C(F)(F)F)c2)c1	92.8% (active)
O=S(=O)(Nc1ccc(Oc2ncccn2)c(Cl)c1)c1ccc(F)cc1	-1.6%
CCOCCCNC(=O)C1(O)c2cc(Br)ccc2NC(=O)N1c1ccc(C)c(C)c1 (stereo not given)	0.7%
Clc1ncn(CCOc2ccccc2)c1Cl	-3.1%
Cc1sc2ncnc(N3CCC(C(=O)NNC(=O)c4ccc(F)cc4)CC3)c2c1C	0.7%
Cc1cc(C)cc(NS(=O)(=O)c2ccc(Oc3ncc(C(F)(F)F)cc3Cl)cc2)c1	50.8% (active)
Cc1cc(C)c(NC(=O)c2oc3ccccc3c2COc2ccccc2)c(C)c1	1.5%
CCn1c(=O)n(CC)c2cc(N3CCCC3)c(NC(=O)c3ccccc3Br)cc21	0.5%
O=C(NC(=S)NC1CCS(=O)(=O)C1)c1cccc([N+](=O)[O-])c1 (stereo not given)	-0.7%
COC(=O)c1noc(C)c1-c1ccnn1C(=O)c1ccc(Cl)cc1	5%
NC(N)=N/N=C/c1ccc(OCc2ccc(Cl)cc2Cl)cc1	6%
Cc1ccccc1C1CC(c2cccs2)=NN1S(C)(=O)=O (stereo not given)	-0.3%
CCc1nc2c(OCc3ccc(C(F)(F)F)cc3)cccn2c1N(C)C(=O)CC(C)C	0.1%

Compound	inhibition
O=C(NC1(C(F)(F)F)NC(=O)N(Cc2cccnc2)C1=O)c1ccccc1Cl (stereo not given)	1%
Cc1ccc(C)c(N2CCN(C(=O)Cn3ncn4cccc4c3=O)CC2)c1	0.1%
CCO/N=C(/C)c1c(O)cc(-c2ccccc2)n(-c2ccccc2)c1=O	8.8%
COCCCNC(=O)C1CCN(c2ccc(N3CCOCC3)nn2)CC1	0.3%
O=C(Nc1ccc2ccccc2c1)Nc1ccc2snnc2c1	99.8% (active)
Cc1ccc(C(=O)NC23CC4CC(CC(C4)C2)C3)c(Cl)c1	-0.2%
O=C(Nc1nc(-c2ccc3c(c2)OCO3)cs1)c1ccncc1	72.3% (active)
Cc1nnc(SC(C(=O)c2ccccc2)c2ccccc2)[nH]c1=O (stereo not given)	1.4%
O=C1c2ccccc2S(=O)(=O)N1Cc1c(F)cccc1Cl	-0.3%
COc1ccc(/C=C/c2nnc(NC(=O)C(C)C)s2)cc1	2.7%
Cc1nc(N2CCN(c3ccccn3)CC2)c2c(C)c(C(=O)Nc3ccc(F)c(Cl)c3)sc2n1	16.7%
O=C(C1Cc2ccccc2CN1C(=O)c1ccco1)N1CCN(c2ccccc2)CC1 (stereo not given)	0.7%
CCCC[C@@H]1CN=C(N)N1CCCC	1.3%
O=C(O)CC/C(=C\c1cc2c(cc1Br)OCO2)c1nc2ccccc2s1	0.4%
CC(NC(=O)COC(=O)c1ccc2ccccc2n1)c1ccccc1 (stereo not given)	-0.2%
COc1cccc(NC(=O)CN(C)C(=O)CSCc2nc3scc(-c4cccs4)c3c(=O)[nH]2)c1	-0.9%
CCOC(=O)/C(N=Nc1cc(C(=O)O)cc(C(=O)O)c1)=C(\O)CCl	-2.4%
Cc1cc(C)cc(OCC(=O)O/N=C(\N)Cc2ccc([N+](=O)[O-])cc2)c1	3.2%
COc1ccc(C2c3[nH]c4ccccc4c3CCN2CCCn2cccn2)cc1C (stereo not given)	-1.1%
CN(C(=O)Nc1ccc(Cl)cc1)n1cnc2ccccc2c1=O	55.1% (active)
